PubChem BioAssay (EPA / NIEHS)
Activity calls are given as the source filed them. How the source made its calls: active means hit-call score of the fitted dose curve at least 0.9, where 1 is the maximum; inactive means score below 0.9.

Columns and labels:
Conditions in all cases: mRNA level, 48 h; actives raise or lower the signal
[1] = read-out: Nuclear factor NF-kappa-B p105 subunit (Homo sapiens) (UniProt P19838); test: LTEA_HepaRG_NFKB1: Life Technologies and Expression Analysis (LTEA) Assay for Nuclear Factor Kappa B Subunit 1 (NFKB1) using HepaRG (AID 2283521);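 further: differentiated human HepaRG liver cells in serum-free induction medium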
Procedure, shortened: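 Human HepaRG cells receive eight half-log concentrations, highest 100 uM, for 48 h. NFKB1 expression is then quantified by qRT-PCR and analysed for up- or down-regulation relative to 0.5% DMSO vehicle.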

[2] = read-out: Phosphatase and tensin (PTEN), PTEN (gene 5728); test: LTEA_HepaRG_PTEN: Life Technologies and Expression Analysis (LTEA) Assay for Phosphatase and tensin (PTEN) using HepaRG (AID 2283523)
Procedure, shortened: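 Expression of PTEN is quantified in the human liver line HepaRG following two days of dosing (top concentration 100 uM, half-log dilutions, 0.5% DMSO). Values derive from bidirectional curve fitting relative to DMSO controls.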

[3] = read-out: solute carrier (SLC22A1), SLC22A1 (gene 6580); test: LTEA_HepaRG_SLC22A1: Life Technologies and Expression Analysis (LTEA) Assay for solute carrier (SLC22A1) using HepaRG (AID 2283524)
Procedure, shortened: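 Transcript induction or suppression of SLC22A1 in human HepaRG cultures is scored after 48 h chemical treatment, with DMSO (0.5%) as baseline for bidirectional fitting. Concentrations span eight half-log points topping at 100 uM.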

[4] = read-out: Pyruvate Dehydrogenase Kinase 4 (PDK4), PDK4 (gene 5166); test: LTEA_HepaRG_PDK4: Life Technologies and Expression Analysis (LTEA) Assay for Pyruvate Dehydrogenase Kinase 4 (PDK4) using HepaRG (AID 2283525)
Procedure, shortened: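 Eight-point, half-log concentration series (max 100 uM, 0.5% DMSO) applied to differentiated HepaRG cells for 48 h in duplicate. Endpoint: PDK4 mRNA induction or repression by qRT-PCR against DMSO baseline.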

[5] = read-out: NAD(P)H dehydrogenase [quinone] 1 (NQO1), NQO1 (gene 1728); test: LTEA_HepaRG_NQO1: Life Technologies and Expression Analysis (LTEA) Assay for NAD(P)H dehydrogenase [quinone] 1 (NQO1) using HepaRG (AID 2283526)
Procedure, shortened: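 qRT-PCR read-out (Fluidigm TaqMan), normalized to three housekeeping genes, after 48 h chemical exposure of HepaRG cells. Concentrations: eight points, top 100 uM, half-log steps, 0.5% DMSO vehicle. Gain or loss of signal fitted relative to DMSO.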

[6] = read-out: Nuclear factor erythroid 2-related factor 2 (Homo sapiens) (UniProt Q16236); test: LTEA_HepaRG_NFE2L2: Life Technologies and Expression Analysis (LTEA) Assay for Nuclear factor erythroid 2-related factor 2 (NFE2L2) Transcription Factor using HepaRG (AID 2283527)
Procedure, shortened: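 Human liver HepaRG line treated in duplicate for 48 h with an eight-point series topping at 100 uM. Gene expression of NFE2L2 by qRT-PCR, bidirectionally fitted against the vehicle control.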

[7] = read-out: succinate dehydrogenase complex iron sulfur subunit B (SDHB), SDHB (gene 6390); test: LTEA_HepaRG_SDHB: Life Technologies and Expression Analysis (LTEA) Assay for succinate dehydrogenase complex iron sulfur subunit B (SDHB) using HepaRG (AID 2283528)
Procedure, shortened: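 A human HepaRG culture in serum-free induction medium received test chemicals for 48 h over an eight-point range capped at 100 uM. SDHB expression change was quantified by qRT-PCR.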

[8] = read-out: Signal transducer and activator of transcription 3 (Homo sapiens) (UniProt P40763); test: LTEA_HepaRG_STAT3: Life Technologies and Expression Analysis (LTEA) Assay for Signal transducer and activator of transcription (STAT3) using HepaRG (AID 2283529)
Procedure, shortened: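 In this transcriptional endpoint, HepaRG cultures receive test chemicals at up to 100 uM for 48 h, tested in duplicate. STAT3 mRNA is normalized to ACTB, GAPDH and POLR2A.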

[9] = read-out: solute carrier (SLCO1B1), SLCO1B1 (gene 10599); test: LTEA_HepaRG_SLCO1B1: Life Technologies and Expression Analysis (LTEA) Assay for solute carrier (SLCO1B1) using HepaRG (AID 2283530)
Procedure, shortened: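 SLCO1B1 transcript levels were quantified by TaqMan qRT-PCR using three housekeeping genes for normalization. This followed 48 h chemical exposure (100 uM top, half-log, 8 points, 0.5% DMSO) of HepaRG liver cells, with gain or loss fitted relative to DMSO.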

[10] = read-out: sulfotransferase 2A1 (SULT2A1), SULT2A1 (gene 6822); test: LTEA_HepaRG_SULT2A1: Life Technologies and Expression Analysis (LTEA) Assay for sulfotransferase 2A1 (SULT2A1) using HepaRG (AID 2283531)
Procedure, shortened: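 Expression change of SULT2A1, by qRT-PCR with three housekeeping-gene normalization, was scored bidirectionally versus DMSO. Cells: differentiated HepaRG, dosed in duplicate for 48 h across 8 points, highest 100 µM, half-log dilution, 0.5% DMSO.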

[11] = read-out: Transforming Growth Factor (TGFA), TGFA (gene 7039); test: LTEA_HepaRG_TGFA: Life Technologies and Expression Analysis (LTEA) Assay for Transforming Growth Factor (TGFA) using HepaRG (AID 2283532)
Procedure, shortened: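 Gene expression of TGFA was quantified by qRT-PCR after human HepaRG cells were treated for 48 h with test chemicals (eight concentrations, highest 100 uM, 0.5% DMSO). Activity in either direction was fitted relative to DMSO.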

[12] = read-out: Transforming Growth Factor (TGFB1), TGFB1 (gene 7040); test: LTEA_HepaRG_TGFB1: Life Technologies and Expression Analysis (LTEA) Assay for Transforming Growth Factor (TGFB1) Transporter using HepaRG (AID 2283533)
Procedure, shortened: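 TGFB1 transcript measured by qRT-PCR with normalisation to three housekeeping genes (ACTB, GAPDH, POLR2A); human HepaRG line treated in duplicate for 48 hr with an 8-point series topping at 100 uM, 0.5% DMSO vehicle, bidirectionally fitted.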

[13] = read-out: TIMP1, TIMP1 (gene 7076); test: LTEA_HepaRG_TIMP1: Life Technologies and Expression Analysis (LTEA) Assay for TIMP1 using HepaRG (AID 2283534)
Procedure, shortened: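 Bidirectional change in TIMP1 transcript versus 0.5% DMSO, measured by TaqMan qRT-PCR with three housekeeping genes for normalization. HepaRG human liver cells dosed 48 h in duplicate, top concentration 100 uM with half-log dilutions.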

[14] = read-out: Tumor necrosis factor receptor 1 (TNFRSF1A), TNFRSF1A (gene 7132); test: LTEA_HepaRG_TNFRSF1A: Life Technologies and Expression Analysis (LTEA) Assay for Tumor necrosis factor receptor 1 (TNFRSF1A) using HepaRG (AID 2283535)
Procedure, shortened: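 mRNA measured by qRT-PCR (TaqMan, Fluidigm arrays) against ACTB/GAPDH/POLR2A housekeepers after 48 h chemical exposure of HepaRG cells. Top concentration 100 uM, half-log 8-point series, duplicates; vehicle 0.5% DMSO, both fit directions.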

[15] = read-out: Thyroid Hormone Responsive (THRSP), THRSP (gene 7069); test: LTEA_HepaRG_THRSP: Life Technologies and Expression Analysis (LTEA) Assay for Thyroid Hormone Responsive (THRSP) using HepaRG (AID 2283536)
Procedure, shortened: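 Cell model: human HepaRG, approx. 100,000 cells/well, 0.5% DMSO vehicle. Exposure lasts 48 h; phenobarbital 1 mM serves as induction positive control. Gene expression is measured by qRT-PCR against three endogenous control genes.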

[16] = read-out: Cellular tumor antigen p53 (Homo sapiens) (UniProt P04637); test: LTEA_HepaRG_TP53: Life Technologies and Expression Analysis (LTEA) Assay for Tumor Protein P53 (TP53) using HepaRG (AID 2283537)
Procedure, shortened: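 Gain or loss of TP53 mRNA signal is scored relative to 0.5% DMSO after 48 h chemical treatment of HepaRG liver cells, tested in duplicate at eight half-log concentrations up to 100 uM.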

[17] = read-out: UDP glucuronosyltransferase (UGT1A1), UGT1A1 (gene 54658); test: LTEA_HepaRG_UGT1A1: Life Technologies and Expression Analysis (LTEA) Assay for UDP glucuronosyltransferase (UGT1A1) using HepaRG (AID 2283538)
Procedure, shortened: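 HepaRG, 48 h chemical exposure (top 100 uM, half-log 8-pt, 0.5% DMSO vehicle), duplicate wells; qRT-PCR (TaqMan, Fluidigm array) for UGT1A1 mRNA, housekeeping-normalized; bidirectional curve fit vs DMSO baseline.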

[18] = read-out: UDP glucuronosyltransferase (UGT1A6), UGT1A6 (gene 54578); test: LTEA_HepaRG_UGT1A6: Life Technologies and Expression Analysis (LTEA) Assay for UDP glucuronosyltransferase (UGT1A6) using HepaRG (AID 2283539)
Procedure, shortened: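 Expression was quantified by TaqMan qRT-PCR on Fluidigm arrays with ACTB/GAPDH/POLR2A normalization and bidirectional fitting against 0.5% DMSO. HepaRG cells (~100,000/well) were treated in duplicate for 48 h at eight half-log concentrations up to 100 uM in serum-free induction medium.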

[19] = read-out: X-box binding protein 1 (XBP1), XBP1 (gene 7494); test: LTEA_HepaRG_XBP1: Life Technologies and Expression Analysis (LTEA) Assay for X-box binding protein 1 (XBP1) using HepaRG (AID 2283540)
Procedure, shortened: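 XBP1 transcript by qRT-PCR (housekeeping-normalized: ACTB, GAPDH, POLR2A) after 48 h chemical treatment of HepaRG cells, 8-point half-log series topping at 100 uM, vehicle 0.5% DMSO. Gain and loss of signal fitted relative to DMSO.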

[20] = read-out: Protein phosphatase 2A (PPP2R4), PTPA (gene 5524); test: LTEA_HepaRG_PPP2R4: Life Technologies and Expression Analysis (LTEA) Assay for Protein phosphatase 2A (PPP2R4) using HepaRG (AID 2283522)
Procedure, shortened: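 HepaRG, 48 h exposure, 8-pt half-log series from 100 uM, 0.5% DMSO vehicle, duplicates. Readout: PPP2R4 mRNA, Fluidigm qRT-PCR, housekeeping-normalized. Bidirectional curve fit vs DMSO baseline.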

Measured: AC50

Chain of Signal transducer and activator of transcription 3 (Homo sapiens) (P40763 whole entry, looked up): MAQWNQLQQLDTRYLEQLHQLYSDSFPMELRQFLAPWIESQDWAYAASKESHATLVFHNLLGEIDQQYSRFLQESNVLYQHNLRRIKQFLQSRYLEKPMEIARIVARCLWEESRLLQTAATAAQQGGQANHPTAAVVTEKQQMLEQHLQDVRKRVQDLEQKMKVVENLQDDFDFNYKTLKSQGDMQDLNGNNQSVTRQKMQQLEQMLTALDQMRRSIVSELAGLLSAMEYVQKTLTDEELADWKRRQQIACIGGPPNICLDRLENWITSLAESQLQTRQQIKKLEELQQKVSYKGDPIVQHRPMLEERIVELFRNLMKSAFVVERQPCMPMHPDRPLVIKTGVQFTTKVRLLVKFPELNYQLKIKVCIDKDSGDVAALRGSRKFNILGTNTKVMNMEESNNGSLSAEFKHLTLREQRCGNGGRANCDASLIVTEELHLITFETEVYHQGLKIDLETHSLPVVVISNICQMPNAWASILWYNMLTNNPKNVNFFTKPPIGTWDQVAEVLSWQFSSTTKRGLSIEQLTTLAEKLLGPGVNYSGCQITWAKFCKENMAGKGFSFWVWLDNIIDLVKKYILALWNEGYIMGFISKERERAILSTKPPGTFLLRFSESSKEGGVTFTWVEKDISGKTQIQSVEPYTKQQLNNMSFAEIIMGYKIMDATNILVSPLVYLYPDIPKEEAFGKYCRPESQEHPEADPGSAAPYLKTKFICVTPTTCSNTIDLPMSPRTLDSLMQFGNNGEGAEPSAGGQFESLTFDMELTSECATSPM
Chain of Nuclear factor erythroid 2-related factor 2 (Homo sapiens) (Q16236 whole entry, looked up): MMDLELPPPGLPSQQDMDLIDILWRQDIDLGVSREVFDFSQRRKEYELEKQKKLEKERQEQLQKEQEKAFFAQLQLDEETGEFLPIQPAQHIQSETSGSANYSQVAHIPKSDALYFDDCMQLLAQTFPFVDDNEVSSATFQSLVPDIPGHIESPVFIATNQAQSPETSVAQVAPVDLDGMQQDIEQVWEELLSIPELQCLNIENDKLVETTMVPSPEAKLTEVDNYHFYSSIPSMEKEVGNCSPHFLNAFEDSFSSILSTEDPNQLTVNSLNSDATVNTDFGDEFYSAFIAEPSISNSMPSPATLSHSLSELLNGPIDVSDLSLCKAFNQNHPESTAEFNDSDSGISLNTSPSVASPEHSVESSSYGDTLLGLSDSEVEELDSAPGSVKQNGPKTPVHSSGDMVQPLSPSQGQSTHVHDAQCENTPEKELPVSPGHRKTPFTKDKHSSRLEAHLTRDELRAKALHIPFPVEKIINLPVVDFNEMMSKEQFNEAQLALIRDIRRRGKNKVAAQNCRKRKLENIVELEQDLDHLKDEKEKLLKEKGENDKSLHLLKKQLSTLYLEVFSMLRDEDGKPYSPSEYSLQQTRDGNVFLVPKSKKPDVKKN
Chain of Cellular tumor antigen p53 (Homo sapiens) (P04637 whole entry, looked up): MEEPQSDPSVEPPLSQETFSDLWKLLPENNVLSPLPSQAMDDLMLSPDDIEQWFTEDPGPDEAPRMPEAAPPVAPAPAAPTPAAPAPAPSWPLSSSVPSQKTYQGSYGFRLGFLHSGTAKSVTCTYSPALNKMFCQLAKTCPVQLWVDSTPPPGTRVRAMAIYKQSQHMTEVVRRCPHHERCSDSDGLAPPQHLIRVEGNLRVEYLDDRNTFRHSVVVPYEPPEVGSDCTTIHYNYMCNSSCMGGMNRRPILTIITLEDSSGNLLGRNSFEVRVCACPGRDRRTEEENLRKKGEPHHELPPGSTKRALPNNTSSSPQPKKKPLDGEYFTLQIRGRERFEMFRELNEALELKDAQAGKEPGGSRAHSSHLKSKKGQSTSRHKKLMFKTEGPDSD
Chain of Nuclear factor NF-kappa-B p105 subunit (Homo sapiens) (P19838 whole entry, looked up): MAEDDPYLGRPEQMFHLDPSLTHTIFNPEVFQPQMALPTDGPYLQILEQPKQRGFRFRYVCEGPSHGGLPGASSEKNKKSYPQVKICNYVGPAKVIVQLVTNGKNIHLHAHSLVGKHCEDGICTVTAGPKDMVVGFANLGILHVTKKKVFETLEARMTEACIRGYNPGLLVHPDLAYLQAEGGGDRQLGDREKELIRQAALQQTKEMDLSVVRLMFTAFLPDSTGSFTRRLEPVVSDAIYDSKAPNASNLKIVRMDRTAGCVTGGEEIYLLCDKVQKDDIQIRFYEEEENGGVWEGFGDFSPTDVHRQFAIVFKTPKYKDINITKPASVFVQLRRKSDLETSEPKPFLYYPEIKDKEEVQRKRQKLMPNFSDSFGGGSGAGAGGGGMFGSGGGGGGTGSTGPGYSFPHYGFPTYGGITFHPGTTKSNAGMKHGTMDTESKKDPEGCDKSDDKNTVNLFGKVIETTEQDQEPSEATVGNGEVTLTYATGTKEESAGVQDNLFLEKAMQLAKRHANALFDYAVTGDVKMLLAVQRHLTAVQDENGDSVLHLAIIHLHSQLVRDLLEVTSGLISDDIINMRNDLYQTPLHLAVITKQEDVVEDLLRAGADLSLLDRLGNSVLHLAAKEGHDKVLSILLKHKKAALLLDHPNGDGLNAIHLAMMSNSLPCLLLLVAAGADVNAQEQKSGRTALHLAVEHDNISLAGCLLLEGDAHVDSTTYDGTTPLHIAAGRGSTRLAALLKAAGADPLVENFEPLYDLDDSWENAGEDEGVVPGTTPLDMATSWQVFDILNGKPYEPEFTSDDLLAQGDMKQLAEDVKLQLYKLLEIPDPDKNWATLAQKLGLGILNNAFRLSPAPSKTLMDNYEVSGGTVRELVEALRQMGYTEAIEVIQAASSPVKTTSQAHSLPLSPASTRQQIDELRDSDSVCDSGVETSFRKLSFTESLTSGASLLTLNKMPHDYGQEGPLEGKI

CCCCCCCC(=O)OC
active: [2] 12.2 µM
not listed: [20]
inactive: all other assays above

O=[Si]=O
not listed: [10] | [20]
inactive: all other assays above

O=C(Oc1ccccc1)c1cccc(C(=O)Oc2ccccc2)c1
not listed: [1] | [16] | [19]
inactive: all other assays above

CC(=O)CC(c1ccccc1)c1c(O)c2ccccc2oc1=O (stereo not given)
active: [15] 34.5 µM
not listed: [1] | [5] | [16] | [17] | [19] | [20]
inactive: all other assays above

CCCCCCCCCC[N+](C)(C)[O-]
not listed: [1] | [19]
inactive: all other assays above

COc1ccc(C(=O)Nc2nc3ccccc3c(NCc3ccccc3)c2C#N)cc1
active: [6] 20.9 µM | [9] 16.3 µM | [12] 7.58 µM | [15] 13.6 µM | [17] 3.8 µM | [19] 13.2 µM
not listed: [1] | [3] | [10]
inactive: all other assays above

CCc1cc(C2=C(C(=O)O)N(c3ccccc3C(F)(F)F)S(=O)(=O)c3ccccc32)cc2c1OCO2
active: [4] 50 µM | [6] 50 µM | [9] 50 µM | [10] 85.5 µM | [11] 79.1 µM | [15] 87 µM | [16] 69.5 µM | [17] 1.73 µM | [18] 74.8 µM
not listed: [1] | [3]
inactive: all other assays above

NC(=Nc1ccccc1)Nc1ccccc1
active: [15] 12.8 µM
not listed: [1] | [17] | [20]
inactive: all other assays above

NC1CCCCC1
not listed: [1] | [10] | [16] | [17] | [19]
inactive: all other assays above

CC(C)(C)c1ccccc1
not listed: [1] | [17] | [19] | [20]
inactive: all other assays above

CC(C)c1cccc(C(C)C)c1NC(=O)NS(=O)(=O)c1cc(C(C)(C)O)co1
not listed: [1] | [19]
inactive: all other assays above

O=C1NC(=O)C(c2ccccc2)(c2ccccc2)N1
not listed: [1] | [10] | [16] | [17]
inactive: all other assays above

Oc1ccccc1O
not listed: [1] | [17] | [20]
inactive: all other assays above

CC(N)=O
active: [14] 0.243 µM
not listed: [1] | [2] | [10] | [16]
inactive: all other assays above

CC(COCC(C)OC(=O)c1ccccc1)OC(=O)c1ccccc1 (stereo not given)
not listed: [1] | [10] | [16] | [19]
inactive: all other assays above

CCCC[C@H]1CN(CC2CCOCC2)C(=O)OC12CCN(C1(C)CCN(C(=O)c3c(C)ncnc3C)CC1)CC2
not listed: [1] | [17]
inactive: all other assays above
